Assay outcomes as filed in PubChem BioAssay.
In the library only some 3.5% were active in any assay of this set; here they are far more common.
TMEM16A act = activates or potentiates the mouse TMEM16A chloride channel; B-score at 10 µM; 340,000 compounds, 0.3% hits; HEK293 TMEM16A/YFP-H148Q/I152L, iodide quench fluorescence; active compounds read low;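 active means fluorescence-ratio B-score plate-corrected deviation score at least 3 library SD below zero, with starting fluorescence score within 5 deviations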;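 further: channel opened by trigger with iodide after compound preincubation; score built on the fluorescence ratio of max minus min over baseline; more negative score means more quench and so TMEM16A activation or potentiation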
Target sequence (Q8BHY3 whole entry, looked up): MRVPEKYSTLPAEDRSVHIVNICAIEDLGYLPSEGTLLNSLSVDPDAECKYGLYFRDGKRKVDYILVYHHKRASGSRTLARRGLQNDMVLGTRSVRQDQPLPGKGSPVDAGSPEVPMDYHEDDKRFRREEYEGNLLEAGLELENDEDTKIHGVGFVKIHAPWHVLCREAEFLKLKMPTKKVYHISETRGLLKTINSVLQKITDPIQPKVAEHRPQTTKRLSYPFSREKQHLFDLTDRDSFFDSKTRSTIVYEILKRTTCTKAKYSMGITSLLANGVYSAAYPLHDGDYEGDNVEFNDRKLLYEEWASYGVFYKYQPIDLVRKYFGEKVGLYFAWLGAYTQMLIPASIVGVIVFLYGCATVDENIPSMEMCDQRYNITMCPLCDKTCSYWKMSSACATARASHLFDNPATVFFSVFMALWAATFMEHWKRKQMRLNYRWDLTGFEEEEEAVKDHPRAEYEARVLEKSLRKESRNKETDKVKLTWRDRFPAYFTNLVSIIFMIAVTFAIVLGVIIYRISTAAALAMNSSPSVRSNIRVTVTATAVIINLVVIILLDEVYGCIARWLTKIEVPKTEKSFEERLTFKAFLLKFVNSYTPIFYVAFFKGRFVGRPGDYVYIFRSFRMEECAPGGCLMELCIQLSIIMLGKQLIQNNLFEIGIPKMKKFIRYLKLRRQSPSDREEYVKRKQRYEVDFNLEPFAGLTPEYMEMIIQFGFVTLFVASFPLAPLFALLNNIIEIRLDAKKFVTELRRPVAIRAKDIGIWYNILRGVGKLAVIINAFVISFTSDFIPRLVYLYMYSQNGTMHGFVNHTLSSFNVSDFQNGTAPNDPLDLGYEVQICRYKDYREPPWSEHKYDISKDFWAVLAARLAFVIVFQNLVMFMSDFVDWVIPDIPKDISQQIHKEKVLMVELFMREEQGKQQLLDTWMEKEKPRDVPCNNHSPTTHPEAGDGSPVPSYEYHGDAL
ANO1 block = blocks the mouse calcium-activated chloride channel TMEM16A | AID 588511 | normalized B-score (activity score, 25-100; higher = stronger inhibition) at 10 µM | 310,000 compounds, 1.2% hits | Q8BHY3 | HEK293 TMEM16A/YFP iodide influx fluorescence, ionomycin;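 active means ratio plate-corrected score three or more library SD toward inhibition, starting fluorescence score within five deviations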;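 further: score derived from kinetic fluorescence span divided by baseline fluorescence per well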
KCNK3 inh = human KCNK3 channel inhibition, primary screen. CHO-KCNK3 thallium flux, FluxOR fluorescence; active compounds read low. B-score at 10 µM. 340,000 compounds, 0.84% hits. AID 602410;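 active means B-score under library mean minus 4 SD, starting fluorescence ratio at most library mean plus 5 SD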;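 further: more negative B-score means stronger inhibition of thallium flux through KCNK3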
KCNK9 block = inhibitors of human KCNK9 two-pore domain potassium channel | Q9NPC2 | HEK293 KCNK9, FluxOR thallium flux fluorescence; active compounds read low | 310,000 compounds, 1.2% hits | B-score at 10 µM;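 active means ratio B-score over 3 SD below the library mean, with starting fluorescence within 5 SD of its mean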;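 further: negative B-score means less thallium flux so channel inhibition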
Kir21 block = Kir2.1 (mouse) channel inhibition; 310,000 compounds, 0.85% hits; B-score at 10 µM; AID 1672; HEK293-Kir2.1, FluxOR thallium flux fluorescence; active compounds read low; P35561;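 active means fluorescence ratio B-score at or below minus 3 SD of library scores, with starting-brightness B-score within 2 SD, cut at about -4.2 in these data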;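 further: channel flux triggered by added potassium and thallium sulfate stimulus; B-score of peak minus minimum fluorescence over baseline after thallium stimulus; more negative B-score means stronger Kir2.1 block with less thallium influx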
Hits are given with their value; 0 = inactive; - = not tested or not shown.

SMILES | TMEM16A act | ANO1 block | KCNK3 inh | KCNK9 block | Kir21 block
CC(=O)Nc1ccc(C(=O)c2ccccc2)cc1 | 0 | 0 | 0 | 0 | 0
Cc1ccc(C(=O)N2CCN(S(=O)(=O)N3CCCCC3)CC2)cc1 | 0 | 0 | 0 | 0 | 0
COc1ccc(NC2CCCN(C(=O)c3ccccc3C(F)(F)F)C2)cc1 (configuration not stated) | 0 | 0 | 0 | 0 | 0
Cc1ccc(Oc2nnc(-c3ccc(C)cc3)c3ccccc23)cc1 | 0 | 0 | 0 | 0 | 0
Oc1ccc(-c2nc(=S)[nH][nH]2)cc1 | 0 | 0 | 0 | 0 | 0
CCC(C)n1c(=S)[nH]c2c(sc3ccc([N+](=O)[O-])cc32)c1=O (configuration not stated) | 0 | 25 | 0 | 0 | 0
CCn1c(CCNC(=O)c2ccc(C)cc2)nnc1SCc1ccc(Cl)c(Cl)c1 | 0 | 0 | 0 | 0 | 0
CC1=C(CC(=O)c2ccc(Cl)cc2)C(=O)c2ccccc2C1=O | 0 | 0 | 0 | -6.7 | 0
Fc1ccc(Nc2c3c(nc4ccccc24)CCC3)cc1 | 0 | 0 | 0 | 0 | -5.1
O=C(O)/C=C/C(=O)Nc1ccccc1C(=O)OCC(=O)c1ccc2c(c1)OCCO2 | 0 | 0 | 0 | 0 | 0
CC(C)Cn1c(CN2CCCCC2C)nc2c1c(=O)n(C)c(=O)n2C (configuration not stated) | -8.15 | 0 | 0 | 0 | 0
Nc1nc(CSc2nnnn2-c2ccccc2)nc(N2CCCc3ccccc32)n1 | 0 | 0 | -10 | - | -
O=C(NC(NC(=S)Nc1ccc(Cl)cc1Cl)C(Cl)(Cl)Cl)c1cccc([N+](=O)[O-])c1 (configuration not stated) | 0 | 100 | 0 | 0 | 0
C=CCOc1ccc(CN(C)CC(O)COc2cccc3ccccc23)cc1 (configuration not stated) | 0 | 0 | 0 | 0 | -4.6
CCOc1ccccc1NC(=O)Nc1ccc2c(c1)OCO2 | 0 | 0 | 0 | 0 | 0
COc1cccc(C(=O)Oc2ccc(/C=N/NC(=O)c3ccncc3)cc2OC)c1 | 0 | 0 | 0 | 0 | 0
CC(Nc1ccc(Cl)cc1)c1cc(Cl)ccc1O (configuration not stated) | 0 | 0 | 0 | 0 | -5.8
CCc1nnc(SCC(=O)Nc2nnc(C)s2)n1CC1CCCO1 (configuration not stated) | 0 | 0 | 0 | 0 | 0
Cn1nc(C(F)(F)F)c2cc(C(=O)Nc3ccc(F)cc3F)sc21 | 0 | 0 | 0 | -7.2 | 0
Cc1cc2ccccn2c1C(=O)c1ccc(F)cc1 | 0 | 0 | 0 | -7.2 | 0
Cc1ccc(S(=O)(=O)N(CC2CO2)c2ccccc2[N+](=O)[O-])cc1 (configuration not stated) | 0 | 0 | 0 | 0 | 0
Cc1ccc(S(=O)(=O)N2CCCCC2)cc1NC(=O)CSc1ncnc2ccccc12 | 0 | 0 | 0 | 0 | 0
CCOC(=O)C1=NN(C(=O)c2ccc(OC)cc2)C(O)(c2ccc(Cl)cc2)C1 (configuration not stated) | 0 | 0 | 0 | 0 | 0
O=S(=O)(NCCSc1ccc(Cl)cc1)c1ccc2c(c1)OCCO2 | 0 | 0 | 0 | 0 | -5.4
Cc1cc(C)c(OCCCCNCc2ccccc2)c(Cl)c1 | 0 | 0 | 0 | 0 | -11.7
SMILES | TMEM16A act | ANO1 block | KCNK3 inh | KCNK9 block | Kir21 block
O=C(NCC1(c2ccccc2)CCCC1)c1ccccc1Br | 0 | 0 | 0 | 0 | -5.3
Cc1c(N=C2N=C(NC(=O)c3ccc(F)cc3)c3ccccc32)c(=O)n(-c2ccccc2)n1C | 0 | 0 | 0 | 0 | 0
c1ccc(Nc2c3c(nc4ccccc24)CCC3)cc1 | 0 | 0 | 0 | 0 | -4.9
Cc1cccc(C(=O)NC(=S)NNC(=O)COc2c(C)cccc2C)c1 | 0 | 0 | 0 | 0 | 0
COc1ccc(C(=O)O)cc1S(=O)(=O)Nc1ccccc1Cc1ccccc1 | 0 | - | 0 | 0 | 0
CCn1nc([N+](=O)[O-])c(C(C#N)c2nc3ccccc3n2C)c(Cl)c1=O (configuration not stated) | 0 | 0 | 0 | 0 | 0
Cc1cc(=O)[nH]c(-n2nc(C)c(Oc3ccccc3O)c2C)n1 | 0 | 0 | 0 | 0 | 0
COc1ccc(CC(=O)Nc2ccccc2N2CCCCC2)cc1OC | 0 | 0 | 0 | 0 | -6.2
Clc1ccc(N=c2ssnc2Cl)cc1 | 0 | 100 | 0 | 0 | 0
CCc1nc(NCCCn2ccnc2)c2oc3ccccc3c2n1 | -26 | 0 | 0 | 0 | 0
CCOc1ccc(Br)cc1/C(C)=N\NC1=NCCN1 | 0 | 100 | 0 | 0 | 0
CCOc1ccccc1C(=O)N/N=C/c1coc2ccc(Cl)cc2c1=O | 0 | 0 | 0 | 0 | 0
COc1ccc(C(=O)c2coc3ccc(O)c(CN4CCOCC4)c23)cc1 | 0 | 0 | 0 | 0 | -4.7
O=C(COc1ccc(S(=O)(=O)N2CCc3ccccc32)cc1Cl)NCc1ccccn1 | 0 | 0 | 0 | 0 | -5.19
COc1ccccc1/C=C/C=C1\Oc2c(ccc(O)c2CN2CCN(CCO)CC2)C1=O | 0 | 0 | 0 | -6.8 | 0
CCOc1ccc(-n2c(SCC(=O)Nc3ccc(CC)cc3)nc3n[nH]c(C)c3c2=N)cc1 | -6.44 | 0 | 0 | 0 | 0
CCOC(=O)N1N=C(CC)CC1(O)C(F)(F)F (configuration not stated) | -11 | 0 | 0 | 0 | 0
COC(=O)C1CCN(C(=O)CC(NC(=O)C(F)(F)F)c2cccs2)CC1 (configuration not stated) | 0 | 0 | 0 | 0 | 0
C=CCNc1nc(SC)nc2ccsc12 | 0 | 0 | 0 | 0 | 0
Cc1cccc(CS(=O)(=O)c2ncc(Cl)c(C(=O)Nc3c(C)cccc3C)n2)c1 | 0 | 0 | 0 | -6.68 | -11.8
CCOc1cc(/C=N/NC(=O)c2ccncc2)ccc1OC(=O)c1ccco1 | 0 | 0 | 0 | 0 | 0
CC1CCN(S(=O)(=O)c2cccc(C(N)=O)c2)CC1 | 0 | 0 | 0 | 0 | 0
CCOc1ccc(CCNC(=O)CSc2n[nH]c(N)n2)cc1OCC | 0 | 0 | 0 | 0 | 0
CCOC(=O)c1sc(N(Cc2ccccc2)C(=O)CCl)nc1C | 0 | 0 | 0 | 0 | 0
CC(=O)c1c(COC(=O)c2cccnc2)nc2ccccc2[n+]1[O-] | -8.84 | 0 | 0 | 0 | 0
SMILES | TMEM16A act | ANO1 block | KCNK3 inh | KCNK9 block | Kir21 block
O=S(=O)(c1cccc2nsnc12)N1CCCCC1 | 0 | 0 | 0 | 0 | 0
CCOC(=O)c1cc2c(C)n(-c3ccc(C)cc3)c(C)c2ccc1=O | 0 | 100 | 0 | 0 | 0
COC(=O)N/N=C\c1c(C)nn(-c2ccccc2)c1Cl | 0 | 0 | 0 | 0 | 0
Cc1ccccc1NC(=O)C(=O)NCCc1c[nH]c2ccccc12 | 0 | 0 | 0 | 0 | 0
C#CCOCCOCCOCCNc1nc(N2CCN(C(=O)CCCCCCCCCCNC(=O)[C@H](CCCCN)n3cc(C[C@@H](C)CC)nn3)CC2)nc(N2CCN(C(=O)CCCCCCCCCCNC(=O)[C@H](CCCCN)n3cc(C[C@@H](C)CC)nn3)CC2)n1 | -22 | 25 | 0 | - | -
CCN1CCC(O)(C(C(=O)O)c2ccccc2)CC1 (configuration not stated) | 0 | - | 0 | - | -
CC(C)CNS(=O)(=O)c1ccc(CCC(=O)NCc2ccco2)cc1 | 0 | 0 | 0 | 0 | 0
C[C@@H](NC(=O)c1nc[nH]c1C(=O)N(C)Cc1ccccc1)c1ccccc1 | 0 | - | 0 | - | -
